This is part of a sample that, as a whole, favours compounds with a hit. Of some 79,000 tested, about 15% had one in any assay. Active and inactive are the calls of the source. Rule as the data show it: active = growth inhibition above about 70%; inactive = the rest.
Columns and labels:
[1] = NCI Yeast Anticancer Drug Screen. Data for the rad52 strain (AID 147);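 also: 0% = growth of vehicle-treated control cultures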; conditions: S. cerevisiae rad52 mutant growth inhibition, active compounds read high
Summary of the method: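 Measured: yeast growth inhibition. System: strain with a defined DNA damage repair alteration. Reference: vehicle-treated control cultures.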

[2] = NCI Yeast Anticancer Drug Screen. Data for the wt1 strain (AID 149);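 also: 0% = growth of vehicle-treated wt1 cultures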; conditions: S. cerevisiae wt1 strain (SPY 50644) growth inhibition, active compounds read high
Summary of the method: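 Vehicle-normalised growth inhibition; strain wt1; compound exposure.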

[3] = NCI Yeast Anticancer Drug Screen. Data for the rad50EPP+ strain (AID 151);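 also: 0% = growth of vehicle-treated control cultures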; conditions: S. cerevisiae rad50 mutant strain, active compounds read high
Summary of the method: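 One strain with a rad50 alteration (rad50EPP+) was compound-treated, its growth then compared to that of vehicle controls.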

[4] = NCI Yeast Anticancer Drug Screen. Data for the mgt1 strain (AID 153); conditions: S. cerevisiae mgt1 mutant growth inhibition, active compounds read high
Summary of the method: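 After exposure of the mgt1 yeast mutant to compound, growth was measured and reported as inhibition compared with vehicle controls.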

[5] = NCI Yeast Anticancer Drug Screen. Data for the rad50 strain (AID 155);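 also: 0% = growth of vehicle-only cultures of the same strain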; conditions: S. cerevisiae rad50 strain growth inhibition, active compounds read high
Summary of the method: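 A DNA repair-deficient yeast mutant serves as the test organism; compound-induced growth inhibition is calculated against vehicle-treated cells.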

[6] = NCI Yeast Anticancer Drug Screen. Data for the mec2-1 strain (AID 157); conditions: S. cerevisiae mec2-1 strain, active compounds read high
Summary of the method: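 Test agents were screened against the mec2-1 yeast strain, with defined DNA repair or cell cycle alteration. Growth was scored as inhibition against vehicle-only controls.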

[7] = NCI Yeast Anticancer Drug Screen. Data for the rad14 strain (AID 159);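 also: 0% = growth of vehicle-treated control cultures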; conditions: S. cerevisiae rad14 strain growth inhibition, active compounds read high
Summary of the method: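 Vehicle-treated cultures served as the baseline for growth inhibition of a DNA repair-mutant yeast strain exposed to each compound.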

[8] = NCI Yeast Anticancer Drug Screen. Data for the sgs1 mgt1 strain (AID 161);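 also: 0% = growth of cultures given vehicle only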; conditions: S. cerevisiae sgs1 mgt1 strain, active compounds read high
Summary of the method: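 Read-out: growth inhibition vs vehicle controls. Cells: mutant yeast strain deficient in DNA damage repair.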

[9] = NCI Yeast Anticancer Drug Screen. Data for the CLN2oe strain (AID 163);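 also: 0% = growth of vehicle-only control cultures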; conditions: S. cerevisiae CLN2oe strain, active compounds read high
Summary of the method: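 Here, growth inhibition in a cell-cycle-altered yeast strain after compound exposure was quantified against vehicle control growth.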

[10] = NCI Yeast Anticancer Drug Screen. Data for the cln2 rad14 strain (AID 165);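 also: 0% = growth equal to vehicle treated cultures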; conditions: S. cerevisiae cln2 rad14 strain, active compounds read high
Summary of the method: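 Growth of compound-exposed yeast (cln2 rad14 genotype) measured and expressed as inhibition relative to vehicle.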

[11] = NCI Yeast Anticancer Drug Screen. Data for the bub3 strain (AID 167); conditions: S. cerevisiae bub3 mutant strain, active compounds read high
Summary of the method: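 Inhibition values come from growth of compound-treated mutant yeast normalised to vehicle-treated controls.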

[12] = NCI Yeast Anticancer Drug Screen. Data for the wt2 strain (AID 169);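 also: 0% = growth of vehicle-treated yeast cultures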; conditions: S. cerevisiae wt2 strain growth inhibition, active compounds read high
Summary of the method: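 Genetically defined yeast strains from a DNA-repair/cell-cycle panel were used. Compound-exposed yeast growth was measured, and the inhibition was calculated relative to vehicle treatment.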

[13] = NCI Yeast Anticancer Drug Screen. Data for the sgs1 strain (AID 173);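 also: 0% = growth of vehicle-only control cultures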; conditions: S. cerevisiae sgs1 mutant, active compounds read high
Summary of the method: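 Relative growth inhibition, referenced to vehicle, was determined in a yeast strain with a defined alteration affecting DNA damage repair or cell cycle control after compound exposure.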

[14] = NCI Yeast Anticancer Drug Screen. Data for the mlh1 rad18 strain (AID 175); conditions: S. cerevisiae mlh1 rad18 strain growth inhibition, active compounds read high
Summary of the method: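 In this whole-cell yeast screen, a strain with altered DNA damage repair is challenged with compound, and its growth is measured against matched vehicle-treated controls.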

[15] = NCI Yeast Anticancer Drug Screen. Data for the rad18 strain (AID 177); conditions: S. cerevisiae rad18 mutant growth inhibition, active compounds read high
Summary of the method: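 Screen uses a yeast strain with a defined lesion in DNA damage repair; compound effect is read as loss of growth compared to untreated vehicle cultures.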

[16] = NCI Yeast Anticancer Drug Screen. Data for the mlh1 strain (AID 171);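 also: 0% = growth of vehicle-treated control cultures of the same strain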; conditions: S. cerevisiae mlh1 strain growth inhibition, active compounds read high
Summary of the method: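 Here the genetically defined yeast mutant is grown with each compound, and the extent to which its growth falls below that of vehicle-exposed cells is reported.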

[17] = at 5.0 µM (retest, dose inferred, filed as 0.5)
[18] = at 50.0 µM (retest, dose inferred, filed as 5.0)

Measured: growth inhibition

CCOC(=O)C1=C(C)NC(C)=C(C(=O)OCCNC(=O)c2ccc(N=[N+]=[N-])cc2)C1c1ccccc1C(F)(F)F (stereo unspecified)
inactive: [1]; at 1.2 µM 4% | [1]; at 3.7 µM 4% | [1]; at 11.0 µM 13% | [1]; at 33.0 µM 24% | [1]; at 100.0 µM 39% | [2]; at 1.2 µM 1% | [2]; at 3.7 µM 0% | [2]; at 11.0 µM -2% | [2]; at 33.0 µM 2% | [2]; at 100.0 µM 21% | [3]; at 1.2 µM -1% | [3]; at 3.7 µM 0% | [3]; at 11.0 µM 1% | [3]; at 33.0 µM 3% | [3]; at 100.0 µM -11% | [4]; at 1.2 µM -2% | [4]; at 3.7 µM -3% | [4]; at 11.0 µM -2% | [4]; at 33.0 µM 12% | [4]; at 100.0 µM 24% | [5]; at 1.2 µM 1% | [5]; at 3.7 µM -1% | [5]; [17] 3% | [5]; at 11.0 µM 17% | [5]; at 33.0 µM 39% | [5]; [18] 18% | [5]; at 50.0 µM 40.1% | [5]; at 100.0 µM 41% | [6]; at 1.2 µM 1% | [6]; at 3.7 µM 4% | [6]; [17] 1% | [6]; at 11.0 µM -2% | [6]; at 33.0 µM 13% | [6]; [18] -46% | [6]; at 50.0 µM 53.3% | [6]; at 100.0 µM 47% | [7]; at 1.2 µM 0% | [7]; at 3.7 µM -4% | [7]; at 11.0 µM 3% | [7]; at 33.0 µM 8% | [7]; at 100.0 µM 22% | [8]; [17] 5% | [8]; [18] 51% | [8]; at 50.0 µM 9.9% | [9]; at 1.2 µM -3% | [9]; at 3.7 µM -2% | [9]; at 11.0 µM -2% | [9]; at 33.0 µM 25% | [9]; at 100.0 µM 53% | [10]; [17] 4% | [10]; [18] 19% | [10]; at 50.0 µM 2.85% | [11]; at 1.2 µM -8% | [11]; at 3.7 µM -7% | [11]; [17] -42% | [11]; at 11.0 µM -5% | [11]; at 33.0 µM 4% | [11]; [18] 29% | [11]; at 50.0 µM 57.4% | [11]; at 100.0 µM 31% | [12]; at 1.2 µM 0% | [12]; at 3.7 µM -2% | [12]; at 11.0 µM 0% | [12]; at 33.0 µM 5% | [12]; at 100.0 µM 19% | [13]; at 1.2 µM 1% | [13]; at 3.7 µM -2% | [13]; at 11.0 µM 1% | [13]; at 33.0 µM 32% | [13]; at 100.0 µM 65% | [14]; [17] 2% | [14]; [18] 43% | [14]; at 50.0 µM 32.5% | [15]; at 1.2 µM 3% | [15]; at 3.7 µM -4% | [15]; at 11.0 µM 4% | [15]; at 33.0 µM 8% | [15]; at 100.0 µM 23%

CSc1nnc(SC)nn1
inactive: [1]; at 1.2 µM 1% | [1]; at 3.7 µM 7% | [1]; at 11.0 µM 0% | [1]; at 33.0 µM 52% | [2]; at 1.2 µM -4% | [2]; at 3.7 µM -5% | [2]; at 11.0 µM -14% | [2]; at 33.0 µM 22% | [3]; at 1.2 µM 6% | [3]; at 3.7 µM 4% | [3]; at 11.0 µM -2% | [3]; at 33.0 µM 26% | [4]; at 1.2 µM 8% | [4]; at 3.7 µM 4% | [4]; at 11.0 µM 13% | [5]; at 1.2 µM -13% | [5]; at 3.7 µM -3% | [5]; [17] 51% | [5]; at 11.0 µM -2% | [5]; at 33.0 µM 45% | [6]; at 1.2 µM 9% | [6]; at 3.7 µM 1% | [6]; [17] 57% | [6]; at 11.0 µM 16% | [7]; at 1.2 µM -10% | [7]; at 3.7 µM 0% | [7]; at 11.0 µM 34% | [8]; [17] -10% | [9]; at 1.2 µM 12% | [9]; at 3.7 µM -6% | [9]; at 11.0 µM 15% | [9]; at 33.0 µM 31% | [10]; [17] 57% | [11]; at 1.2 µM 11% | [11]; at 3.7 µM 27% | [11]; [17] 34% | [11]; at 11.0 µM 65% | [16]; at 1.2 µM -2% | [16]; at 3.7 µM 6% | [16]; at 11.0 µM 15% | [16]; at 33.0 µM 55% | [13]; at 1.2 µM -2% | [13]; at 3.7 µM 3% | [13]; at 11.0 µM 0% | [13]; at 33.0 µM 44% | [14]; [17] 58% | [15]; at 1.2 µM -4% | [15]; at 3.7 µM 11% | [15]; at 11.0 µM 12% | [15]; at 33.0 µM 67%
active: [1]; at 100.0 µM 98% | [2]; at 100.0 µM 99% | [3]; at 100.0 µM 98% | [4]; at 33.0 µM 72% | [4]; at 100.0 µM 98% | [5]; [18] 98% | [5]; at 50.0 µM 82.2% | [5]; at 100.0 µM 96% | [6]; at 33.0 µM 77% | [6]; [18] 97% | [6]; at 50.0 µM 77.8% | [6]; at 100.0 µM 99% | [7]; at 33.0 µM 77% | [7]; at 100.0 µM 98% | [8]; [18] 99% | [8]; at 50.0 µM 82.8% | [9]; at 100.0 µM 98% | [10]; [18] 95% | [10]; at 50.0 µM 87.7% | [11]; at 33.0 µM 90% | [11]; [18] 98% | [11]; at 50.0 µM 93.1% | [11]; at 100.0 µM 99% | [16]; at 100.0 µM 99% | [13]; at 100.0 µM 98% | [14]; [18] 99% | [14]; at 50.0 µM 70.8% | [15]; at 100.0 µM 98%

Source: PubChem BioAssay (NCI)
